Source: PubChem
This is a sample that favours compounds with a hit; in the whole collection about 8.7% have one here.
BAZ2B block: qHTS Assay for Inhibitors of BAZ2B | Bromodomain adjacent to zinc finger domain protein 2B (Homo sapiens), Q9UIF8 | AID 504333, 2011 | AlphaScreen BAZ2B-H3K14Ac peptide displacement | Potency, µM (doses to about 114 µM), actives largely listed as inhibitors | hit rate 4.4% among 360,000; also: nearly all actives have a fitted effect of over 60% in size
Target sequence (Q9UIF8 whole entry, looked up, the tested form may be a part): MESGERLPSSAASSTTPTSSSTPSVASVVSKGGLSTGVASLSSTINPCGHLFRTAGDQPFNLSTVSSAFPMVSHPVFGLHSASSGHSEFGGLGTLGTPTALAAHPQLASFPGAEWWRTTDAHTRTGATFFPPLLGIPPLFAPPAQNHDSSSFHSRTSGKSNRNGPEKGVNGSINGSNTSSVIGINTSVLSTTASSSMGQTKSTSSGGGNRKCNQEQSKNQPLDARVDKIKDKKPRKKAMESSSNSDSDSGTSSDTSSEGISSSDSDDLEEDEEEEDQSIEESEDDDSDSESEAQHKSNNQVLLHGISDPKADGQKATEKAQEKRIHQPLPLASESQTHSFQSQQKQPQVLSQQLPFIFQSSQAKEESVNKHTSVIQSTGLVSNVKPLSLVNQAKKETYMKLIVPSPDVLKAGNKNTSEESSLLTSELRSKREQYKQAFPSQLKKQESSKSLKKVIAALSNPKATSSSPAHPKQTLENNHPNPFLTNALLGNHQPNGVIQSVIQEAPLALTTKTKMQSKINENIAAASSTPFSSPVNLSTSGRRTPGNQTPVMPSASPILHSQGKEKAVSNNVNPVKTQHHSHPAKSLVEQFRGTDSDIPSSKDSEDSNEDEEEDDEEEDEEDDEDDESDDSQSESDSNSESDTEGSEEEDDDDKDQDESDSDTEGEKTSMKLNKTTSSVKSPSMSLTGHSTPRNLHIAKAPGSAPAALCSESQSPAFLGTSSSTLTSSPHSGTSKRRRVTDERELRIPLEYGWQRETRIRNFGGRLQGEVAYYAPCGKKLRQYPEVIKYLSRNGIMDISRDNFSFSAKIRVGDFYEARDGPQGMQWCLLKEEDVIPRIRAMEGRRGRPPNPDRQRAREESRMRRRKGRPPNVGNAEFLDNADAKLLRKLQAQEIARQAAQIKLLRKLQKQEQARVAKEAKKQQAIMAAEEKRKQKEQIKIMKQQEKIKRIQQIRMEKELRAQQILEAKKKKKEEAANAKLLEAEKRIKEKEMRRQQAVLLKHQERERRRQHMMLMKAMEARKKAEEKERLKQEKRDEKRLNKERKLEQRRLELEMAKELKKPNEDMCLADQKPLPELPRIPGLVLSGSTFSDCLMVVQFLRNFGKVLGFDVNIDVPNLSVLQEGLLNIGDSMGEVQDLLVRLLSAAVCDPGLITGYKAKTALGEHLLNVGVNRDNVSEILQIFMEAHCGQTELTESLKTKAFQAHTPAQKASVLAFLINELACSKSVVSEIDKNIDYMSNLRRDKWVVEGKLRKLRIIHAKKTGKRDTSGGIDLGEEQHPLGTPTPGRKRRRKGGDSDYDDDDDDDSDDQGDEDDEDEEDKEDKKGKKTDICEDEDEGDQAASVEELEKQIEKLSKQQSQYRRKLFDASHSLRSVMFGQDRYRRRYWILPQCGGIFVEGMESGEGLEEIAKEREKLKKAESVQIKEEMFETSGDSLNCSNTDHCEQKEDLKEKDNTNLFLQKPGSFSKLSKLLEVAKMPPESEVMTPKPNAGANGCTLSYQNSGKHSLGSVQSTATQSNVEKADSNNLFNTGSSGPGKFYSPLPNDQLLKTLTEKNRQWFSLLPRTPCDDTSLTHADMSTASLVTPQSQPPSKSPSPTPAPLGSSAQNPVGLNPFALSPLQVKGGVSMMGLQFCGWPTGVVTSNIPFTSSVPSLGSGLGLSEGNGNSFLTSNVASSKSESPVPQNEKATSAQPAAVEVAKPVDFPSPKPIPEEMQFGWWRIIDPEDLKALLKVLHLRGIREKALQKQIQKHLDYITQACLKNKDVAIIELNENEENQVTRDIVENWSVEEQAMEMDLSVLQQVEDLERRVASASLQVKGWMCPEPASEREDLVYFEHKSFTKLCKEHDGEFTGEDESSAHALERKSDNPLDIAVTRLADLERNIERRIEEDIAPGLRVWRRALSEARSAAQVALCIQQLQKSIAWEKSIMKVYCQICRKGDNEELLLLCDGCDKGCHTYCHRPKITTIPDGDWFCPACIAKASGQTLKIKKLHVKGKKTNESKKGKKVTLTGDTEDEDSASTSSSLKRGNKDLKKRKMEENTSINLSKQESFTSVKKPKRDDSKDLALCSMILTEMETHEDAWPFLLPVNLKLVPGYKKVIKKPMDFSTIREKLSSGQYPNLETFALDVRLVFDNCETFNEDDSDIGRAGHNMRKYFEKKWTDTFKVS
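BAZ2B (50 nM) with biotin-H3(5-23)K14Ac peptide (50 nM) in PBS pH 7.4, 0.01% Tween-20, preformed 30 min, then compound 30 min at room temperature; top concentration 110uM. AlphaScreen streptavidin donor/nickel chelate acceptor beads (10 ug/mL final), 20 min dark, signal read.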
Sfp inh: qHTS Assay for Inhibitors of Bacillus subtilis Sfp phosphopantetheinyl transferase (PPTase). 4'-phosphopantetheinyl transferase ffp (Bacillus subtilis), Q9F4F7. Biochemical Sfp PPTase activity, qHTS. Potency, µM, actives largely listed as inhibitors. hit rate 3.5% among 310,000;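 also: the enzyme is Sfp with the accession as filed and its product quenches rhodamine fluorescence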
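Compounds were incubated with enzyme (final 15 nM) for 15 min at room temperature before substrate addition started the reaction. Fluorescence at 525 nm excitation, 598 nm emission was recorded immediately and after 30 minutes.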
G9a block: qHTS Assay for Inhibitors of Histone Lysine Methyltransferase G9a. Histone-lysine N-methyltransferase EHMT2 (Homo sapiens), Q96KQ7. G9a H3K9 monomethylation, AlphaScreen, 2 h. Potency, µM (top dose mostly 102 µM), most hits filed as inhibitors. hit rate 8.8% among 350,000; also: nearly all actives have a fitted effect of over 75% in size
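Signal arises when biotinylated H3K9 peptide, once monomethylated, bridges streptavidin donor and antibody-captured acceptor beads. Enzyme at 20 nM was preincubated 15 min with test compounds; peptide 500 nM and SAM 20 uM then reacted for 2 h.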
HP1b binding inh: HTS for Inhibitors of HP1-beta Chromodomain Interactions with Methylated Histone Tails | Potency, µM (doses to about 114 µM), usual class: inhibitors | AID 540317, 2011 | Chromobox protein homolog 1 (Homo sapiens), P83916 | hit rate 0.56% among 390,000 | AlphaScreen HP1-beta / biotin-H3K9me3 peptide binding; also: nearly all actives have a fitted effect of over 70% in size
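HP1-beta protein (50 nM final) preincubated 30 min at room temperature with biotinylated H3(1-18)K9me3 peptide (50 nM) in PBS pH 7.4, 0.01% Tween-20, then compound added for 30 min. AlphaScreen streptavidin donor/nickel chelate acceptor beads (10 ug/mL final), 30 min dark, luminescence read.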
JMJD2A Tudor inh: qHTS Assay for Inhibitors of JMJD2A-Tudor Domain | Potency, µM (top dose mostly 114 µM), most hits filed as inhibitors | AlphaScreen JMJD2A-Tudor / H3K4me3 peptide binding | hit rate 4.4% among 390,000; also: nearly all actives have a fitted effect of over 50% in size
ALOX12 inh: Primary qHTS assay for inhibitors of human arachidonate 12S-lipoxygenase (ALOX12): Round 2; hit rate 1.1% among 580,000; Potency, µM (titrated, usually from 108 µM), most hits filed as inhibitors; purified 12hLO, xylenol orange hydroperoxide absorbance
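Hydroperoxide product was detected by ferrous iron/xylenol orange as the 573 to 405 nm absorbance ratio. Arachidonic acid at 40 uM (final) was turned over for 30 min at room temperature by 150 nM human 12hLO, pH 7.0 Hepes buffer, after 15 min compound preincubation.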
A number is an active result; . = inactive; ? = inconclusive; / = not tested or not shown; ! = a repeat was not active; [ ] = remark or other dose. Calls follow the shape of the dose curve; as a rule, active = well fitted curve in the direction sought with a large enough effect; inconclusive = small, poorly fitted or top-dose-only effect, or another doubt; inactive = no such curve, though single readings can be large; an effect the other way counts as inactive or inconclusive.

SMILES	BAZ2B block	Sfp inh	G9a block	HP1b binding inh	JMJD2A Tudor inh	ALOX12 inh
CN(CCc1ccccc1)c1cc2c(c3c1ccn3C)C1CCC2C1 (stereo not drawn)	/	/	/	/	/	44.7µM
O=C(Nc1ccc(Cl)c(S(=O)(=O)N2CCCC2)c1)c1n[nH]c(=O)c2ccccc12	/	/	/	/	/	.
CCOc1ccccc1CNCCNCC(C)O (stereo not drawn)	.	.	?	.	.	.
COc1ccc(OCCSc2nnc(CC(=O)Nc3cccc(Cl)c3Cl)n2C)cc1	.	.	3.16µM	.	?	?
Cc1ccc(NC(=O)c2sc(-n3nc(C)c(Cl)c3C)nc2C)c(C)c1	/	/	/	/	/	.
COc1ccc(CN2CCC3(CC(Cc4ccccc4)=NO3)C2)cc1 (stereo not drawn)	/	/	/	/	/	.
c1ccc(-c2ccccc2OCCCCN2CCCCC2)cc1	79µM	.	13µM	.	40µM	.
COc1ccc(N2CC(C)(C)[C@H](CC(=O)Nc3ccccc3)C2=O)cc1	/	/	/	/	/	.
CCCC(=O)NC(=S)c1c(C)n(C)n(-c2ccccc2)c1=O	.	.	45µM	.	.	?
CN(C)C1=NC(=O)/C(=C/c2ccc(-c3ccc(S(N)(=O)=O)cc3)o2)S1	?	35µM	7.1µM	/	/	/
CC(C)NC(=O)N[C@H]1C[C@@H](c2nc(-c3ccc4c(c3)OCO4)no2)N(C)C1	/	/	/	/	/	22µM
Cc1cccc2cc3c(N)c(C(=O)N4CCOCC4)sc3nc12	.	?	?	.	?	25µM
COc1ccc(C2C(C(C)=O)=C(O)C(=O)N2c2ccccc2)c(OC)c1 (stereo not drawn)	/	/	/	/	/	.
Cc1ccccc1C(=O)NCC(=O)NNC(=S)NC(=O)c1ccccc1C	.	.	10µM	.	?	.
COCCn1c(-c2ccc(Br)cc2)csc1=Nc1cccnc1	11µM	.	40µM	?	45µM	.
O=C(N1CCC2(CC1)CC(N(Cc1ccccc1)C1CC1)CCO2)C1(c2ccccc2)CC1 (stereo not drawn)	/	/	/	/	/	.
COc1ccc(N2Cc3cccc(C(=O)NCc4ccc(F)cc4)c3C2=O)cc1	/	/	/	/	/	.
CCCC(=O)NC(NC(=S)Nc1ccc(S(N)(=O)=O)cc1)C(Cl)(Cl)Cl (stereo not drawn)	.	.	45µM	.	.	.
C=C1c2ccccc2O[C@H](C(=O)OCC)[C@@H]1CCC(C)C (tested in a mixture with another compound)	/	.	.	/	/	/
CC1(C)CC(=O)CC(C)(C)N1	/	/	/	/	/	.
O=C(NCc1ccccc1)c1cccc(OCC(=O)N2CCN(C(=O)c3ccco3)CC2)c1	?	.	8.9µM	.	40µM	?
O=C(O)c1ccc(C2CCCCC2)cn1	4µM	?	?	.	1.6µM	.
CCN(CC)c1cc(CCC(=O)NCCN(C)C2CCCCC2)ccn1	/	/	/	/	/	.
C/C(=C/C(=O)C(F)(F)F)N1CCN(Cc2ccccc2)CC1	/	/	/	/	/	.
Cc1ccc(C(=O)OCC(=O)Nc2ccc3c(c2)OCO3)cc1S(=O)(=O)N1CCOCC1	.	.	.[0.501 µM]	.	.	.
SMILES	BAZ2B block	Sfp inh	G9a block	HP1b binding inh	JMJD2A Tudor inh	ALOX12 inh
CC[C@H]1CN(C(=O)c2ccnc(Cl)c2)CC[C@H]1CC(=O)NCc1ccccc1	/	/	/	/	/	.
COc1ccc(-c2oc3cccnc3c2C#CC2(O)CCCCC2)cc1	.	79.4µM	28.2µM	.	.	?
CCN1CCCC2(Cc3ccccc3CN(C(=O)c3ccccc3)C2)C1 (stereo not drawn)	/	/	/	/	/	.[6.33 µM]
COc1ccc(NC(=O)C(CC(=O)O)Cc2ccccc2)cc1 (stereo not drawn)	.	.	?	.	.	.
COc1ccc(C(C)NC(=O)Cn2c(C)cc3nc4n(c(=O)c32)CCCC4)cc1 (stereo not drawn)	/	/	/	/	/	50.1µM
O=c1c2sccc2[nH]c(=S)n1-c1ccccc1	.	79.4µM	?	.	5.62µM	?
Cc1ncc(CO)c2c1Oc1nc(-c3ccccc3)nc(SCC(=O)N(C)c3ccccc3)c1C2	?	.	/	/	/	?
Cc1cn2nc(C(=O)NCc3ccc(Cl)cc3)cc2c(N2CCCC2)n1	/	/	/	/	/	.
CCOC(=O)CSc1nc(N)c(C(=O)Nc2ccc(N(C)C)cc2)s1	50µM	.	16µM	?	40µM	.
C/C(=N\NC(=S)NC1CCCCC1)c1ccc(O)cc1	?	79.4µM	35.5µM	?	?	?
COc1ccc(-c2noc(-c3cccc(NC(=O)C4CC(=O)N(c5ccc(OC)cc5)C4)c3)n2)cc1 (stereo not drawn)	/	/	/	/	/	.
CCOc1ccccc1NC(=O)c1nc(S(=O)(=O)Cc2ccccc2)ncc1Cl	.	.	39.8µM	.	.	.
OC(CN1CCCCC1)Cn1c2ccc(Cl)cc2c2cc(Cl)ccc21 (stereo not drawn)	.	50µM	?	.	.	?
CC(CS(=O)(=O)c1ccc2c(c1)NC(=O)CS2)C(=O)NCc1ccccc1Cl (stereo not drawn)	14µM	.	?	13µM	25µM	.
Cc1ccc(CNC(=O)C2c3ccccc3C(=O)N(C)C2c2c[nH]c3ccccc23)o1 (stereo not drawn)	?	50.1µM	?	.	.	?
O=C(Nc1nc(-c2ccccn2)cs1)C1COc2ccccc2O1 (stereo not drawn)	20µM	.	.	.	56µM	.
COc1ccc(NCc2n[nH]nc2-c2ccccc2)cc1Cl	40µM	.	?	.	?	.
N#Cc1ccccc1OCC(=O)Nc1ccc(N2CCOCC2)cc1N1CCOCC1	.	/	.[12.7 µM]	.	.	.
Cc1cc2cc(CNC(=O)c3ccc(C)c([N+](=O)[O-])c3)ccc2[nH]1	?	.	56µM	.	?	.
COc1ccc2cc(C(=O)N3CCN(c4ccccc4OC)CC3)[nH]c2c1	.	.	?	.	.	15.8µM
N#Cc1ccccc1NC(=O)CSc1ccc([N+](=O)[O-])cn1	.	.	50.1µM	.	.	.
Cc1ccccc1C(=O)N1CCC2(CC1)NC(=O)N(c1cccc(F)c1)N2	/	/	/	/	/	1.78µM
COc1cc2oc(=O)cc(C)c2cc1CCC(=O)O	/	/	/	/	/	.
O=C1CN(C(=O)COc2ccc(Br)cc2F)c2ccccc2N1	.	.	45µM	.	.	.
O=C(CN1C(=O)S/C(=C/c2ccccn2)C1=O)N1CCOCC1	.	.	.	.	.	.
O=C(O)[C@@H]1CSC2(CCSC2)N1 (stereo partly drawn)	/	45µM	?	/	/	/
CCN(Cc1ccccc1)C(=O)c1sc2nc3n(c(=O)c2c1C)CCCC3	.	/	?	.	.	.
O=C(CSc1ccccc1C(=O)N1CCCCC1)NCC1CCCCC1	.	.	.	.	.	/
